In PubChem BioAssay AID1159580 (chemical genetic matrix, 2015):
The campaign covered roughly 5,500 compounds. About 2,000 (36%) were called active. Not shown: some 18% with an inconclusive outcome. Cut-off read from the data, not from the text of the source: active = normalized growth mostly below about 0.91 (no sharp cut-off); inconclusive = no clear call, values can overlap the other calls; inactive = mostly above about 0.92. Some of the results follow.

Assay: chemical genetic growth profiling, strain panel (AID 1159580);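 note: tested at 20 µM; growth read once vehicle control cultures reached saturation at 30 °C; 1 = growth at the plate median or of vehicle wells; lower values mean less growth of the strain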
Settings: growth OD

Measured: normalized growth

CCCC(=O)O[C@]1(C(=O)CO)CCC2[C@@H]3CCC4=CC(=O)CC[C@]4(C)C3[C@@H](O)C[C@@]21C (stereo not given in full)
inactive: S. cerevisiae deletion strains, locus YJR066W, strain TOR1, hits give low values 0.99 | S. cerevisiae deletion strains, locus YKL009W, strain mrt4, hits give low values 0.958 | S. cerevisiae deletion strains, locus YKL068W, hits give low values 1.02 | S. cerevisiae deletion strains, locus YKL085W, strain MDH1 (second series), hits give low values 1.01 | S. cerevisiae deletion strains, locus YKL085W, strain MDH1, hits give low values 1.01 | S. cerevisiae deletion strains, locus YKL160W, strain elf1, hits give low values 1.01 | S. cerevisiae deletion strains, locus YKL190W, strain CNB1, hits give low values 1 | S. cerevisiae deletion strains, locus YKR001C, strain vps1, hits give low values 0.982 | S. cerevisiae deletion strains, locus YKR026C, strain gcn3, hits give low values 1.01 | S. cerevisiae deletion strains, locus YKR091W, strain srl3, hits give low values 1 | S. cerevisiae deletion strains, locus YLL001W, strain dnm1, hits give low values 1.01 | S. cerevisiae deletion strains, locus YLL026W, hits give low values 1 | S. cerevisiae deletion strains, locus YLL041C, strain sdh2, hits give low values 1 | S. cerevisiae deletion strains, locus YLR027C, strain aat2, hits give low values 1 | S. cerevisiae deletion strains, locus YLR039C, strain RIC1, hits give low values 0.988 | S. cerevisiae deletion strains, locus YLR058C, strain SHM2, hits give low values 1.01 | S. cerevisiae deletion strains, locus YLR102C, strain apc9, hits give low values 0.985 | S. cerevisiae deletion strains, locus YLR113W, strain HOG1, hits give low values 1.07 | S. cerevisiae deletion strains, locus YLR221C, strain rsa3, hits give low values 1.01 | S. cerevisiae deletion strains, locus YLR258W, strain gsy2, hits give low values 1.01 | S. cerevisiae deletion strains, locus YLR262C, strain YPT6 (second series), hits give low values 1.01 | S. cerevisiae deletion strains, locus YLR262C, strain YPT6, hits give low values 1.01 | S. cerevisiae deletion strains, locus YLR268W, strain sec22, hits give low values 0.988 | S. cerevisiae deletion strains, locus YLR320W, strain mms22, hits give low values 1.02 | S. cerevisiae deletion strains, locus YLR330W, strain CHS5, hits give low values 1.01 | S. cerevisiae deletion strains, locus YLR342W, strain FKS1 (second series), hits give low values 0.996 | S. cerevisiae deletion strains, locus YLR342W, strain FKS1, hits give low values 1.02 | S. cerevisiae deletion strains, locus YLR357W, strain rsc2, hits give low values 1 | S. cerevisiae deletion strains, locus YLR370C, strain arc18, hits give low values 1.01 | S. cerevisiae deletion strains, locus YLR371W, strain rom2, hits give low values 0.996 | S. cerevisiae deletion strains, locus YLR384C, strain iki3, hits give low values 1.01 | S. cerevisiae deletion strains, locus YLR418C, strain cdc73, hits give low values 0.934 | S. cerevisiae deletion strains, locus YML016C, strain PPZ1, hits give low values 1.01 | S. cerevisiae deletion strains, locus YML032C, strain rad52, hits give low values 0.948 | S. cerevisiae deletion strains, locus YML120C, strain ndi1, hits give low values 0.992 | S. cerevisiae deletion strains, locus YML124C, strain tub3, hits give low values 0.996 | S. cerevisiae deletion strains, locus YMR058W, strain fet3, hits give low values 1.01 | S. cerevisiae deletion strains, locus YMR078C, strain ctf18, hits give low values 0.984 | S. cerevisiae deletion strains, locus YMR125W, strain sto1, hits give low values 1.02 | S. cerevisiae deletion strains, locus YMR129W, hits give low values 1.01 | S. cerevisiae deletion strains, locus YMR205C, strain PFK2, hits give low values 1.02 | S. cerevisiae deletion strains, locus YMR223W, strain ubp8, hits give low values 0.951 | S. cerevisiae deletion strains, locus YMR231W, strain pep5, hits give low values 1.01 | S. cerevisiae deletion strains, locus YMR263W, strain SAP30, hits give low values 1.01 | S. cerevisiae deletion strains, locus YMR307W, strain GAS1, hits give low values 0.999 | S. cerevisiae deletion strains, locus YNL067W, strain RPL9B, hits give low values 1.01 | S. cerevisiae deletion strains, locus YNL071W, strain lat1, hits give low values 1 | S. cerevisiae deletion strains, locus YNL128W, strain TEP1, hits give low values 0.994 | S. cerevisiae deletion strains, locus YNL153C, strain GIM3, hits give low values 1.02 | S. cerevisiae deletion strains, locus YNL183C, strain NPR1, hits give low values 0.995 | S. cerevisiae deletion strains, locus YNL209W, strain ssb2, hits give low values 1 | S. cerevisiae deletion strains, locus YNL233W, strain BNI4, hits give low values 1.02 | S. cerevisiae deletion strains, locus YNL248C, strain rpa49, hits give low values 1.02 | S. cerevisiae deletion strains, locus YNL250W, strain rad50, hits give low values 0.983 | S. cerevisiae deletion strains, locus YNL271C, strain bni1, hits give low values 0.992 | S. cerevisiae deletion strains, locus YNL298W, strain CLA4, hits give low values 0.972 | S. cerevisiae deletion strains, locus YNL307C, strain MCK1, hits give low values 0.982 | S. cerevisiae deletion strains, locus YNL322C, strain KRE1 (second series), hits give low values 1.01 | S. cerevisiae deletion strains, locus YNR049C, strain mso1, hits give low values 1.01 | S. cerevisiae deletion strains, locus YNR052C, strain pop2, hits give low values 0.975 | S. cerevisiae deletion strains, locus YOL006C, strain TOP1, hits give low values 1.06 | S. cerevisiae deletion strains, locus YOL012C, strain htz1 1.05 | S. cerevisiae deletion strains, locus YOL147C, strain pex11, hits give low values 0.982 | S. cerevisiae deletion strains, locus YOR001W, strain rrp6, hits give low values 1.02 | S. cerevisiae deletion strains, locus YOR061W, strain CKA2, hits give low values 1.01 | S. cerevisiae deletion strains, locus YOR069W, strain VPS5, hits give low values 1 | S. cerevisiae deletion strains, locus YOR070C, strain gyp1, hits give low values 1 | S. cerevisiae deletion strains, locus YOR080W, strain dia2, hits give low values 0.997 | S. cerevisiae deletion strains, locus YOR083W, strain WHI5, hits give low values 1 | S. cerevisiae deletion strains, locus YOR106W, strain vam3, hits give low values 1 | S. cerevisiae deletion strains, locus YOR136W, strain idh2, hits give low values 0.983 | S. cerevisiae deletion strains, locus YOR144C, strain elg1, hits give low values 0.977 | S. cerevisiae deletion strains, locus YOR184W, strain ser1, hits give low values 0.963 | S. cerevisiae deletion strains, locus YOR231W, strain MKK1, hits give low values 1.09 | S. cerevisiae deletion strains, locus YOR265W, strain rbl2, hits give low values 1 | S. cerevisiae deletion strains, locus YOR270C, strain vph1, hits give low values 1.01 | S. cerevisiae deletion strains, locus YOR290C, strain snf2, hits give low values 1 | S. cerevisiae deletion strains, locus YOR316C, strain cot1, hits give low values 0.994 | S. cerevisiae deletion strains, locus YPL051W, strain arl3, hits give low values 1 | S. cerevisiae deletion strains, locus YPL055C, strain LGE1, hits give low values 1.04 | S. cerevisiae deletion strains, locus YPL078C, strain atp4, hits give low values 1.01 | S. cerevisiae deletion strains, locus YPL106C, strain sse1, hits give low values 1.02 | S. cerevisiae deletion strains, locus YPL240C, strain hsp82, hits give low values 1 | S. cerevisiae deletion strains, locus YPL256C, strain CLN2, hits give low values 1.05 | S. cerevisiae deletion strains, locus YPR119W, strain clb2, hits give low values 0.993 | S. cerevisiae deletion strains, locus YPR141C, strain kar3, hits give low values 1.01 | S. cerevisiae deletion strains, locus YPR163C, strain tif3, hits give low values 1.01 | S. cerevisiae deletion strains, locus YPR167C, strain met16, hits give low values 0.99 | S. cerevisiae deletion strains, strain wtn01, hits give low values 0.961 | S. cerevisiae strains, strain wild type, hits give low values 1.01
